# Laboratory results published in the supplement of paper PMC10338343.
# ± gives the standard deviation. Over roughly 8,200 sequences, “pre-steady-state target cleavage rate” has its median near 0.024; the highest 2% begin near 1.3. Only a selection was taken, and the highest values are over-represented in it overall.
# Test system: MIWI (PIWIL1) piRISC loaded with L1MC piRNA (30 nt)
# Assay: pre-steady-state target cleavage rate (min^-1); MIWI and MILI are mouse PIWI proteins and EfPiwi is from a freshwater sponge; tags in brackets are library labels; higher = faster piRNA-guided slicing of the target
# Conditions: guide: L1MC piRNA 5'p-UAACUAAAUACUAUGCAAGCUGUAGGUCCU
# In short: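 A transcribed, DNA-blocked target RNA library (0.1 nM) and 1 nM active affinity-purified piRISC bearing one synthetic guide were incubated in HEPES–potassium acetate buffer at 33 °C for 0–8 or 0–960 min, either with or without 500 nM GTSF1 partner protein. Uncleaved targets were sequenced, normalised to depth and to weakly complementary targets, and pooled over three trials, with k3 capped at 0.0001 min^-1. The pre-steady-state cleavage rate was derived with a burst-and-steady-state fit.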
# [1] = auxiliary factor: 500 nM mouse GTSF1
# [2] = auxiliary factor: none (no GTSF1)
Sequence,pre-steady-state target cleavage rate [1],pre-steady-state target cleavage rate [2]
UCCACCUACAGCUUGUAUAGUAUUUAGUUA,1.18 ± 0.048,0.0524 ± 0.0091
UCGACCUUCAGCUUGCAUAGUAUUUAGUUA,1.51 ± 0.047,0.0696 ± 0.012
UCCACCUAGAGCUUGCUUAGUAUUUAGUUA,0.549 ± 0.044,0.0205 ± 0.0044
AGGACCUACAGCUUGCAUAGUAUUUUCUUA,0.33 ± 0.049,0.03 ± 0.0093
UCCUCGUACAGCUUGCAUAGUAAUUAGUUA,0.952 ± 0.032,0.029 ± 0.007
UCGACCUACAGCUUGCAUAGUUAUUUAGUUA,0.0764 ± 0.016,0.00495 ± 0.0031
UGGACCUACAGCUUGCAUAGUAUAUAGUAA,0.356 ± 0.038,0.012 ± 0.0037
UCGACGUACAGCUUGCUUAGUAUUUAGUUA,1.63 ± 0.09,0.0366 ± 0.0073
UCCUGGUACAGCUUGCAUACAAUUUAGUAA,0.0076 ± 0.0052,
UCGACCUACAUGCUUGCAUAGUAUUUAGUUA,0.913 ± 0.037,0.0554 ± 0.012
UCCUGCUACAGCUUGCAUAGUGUUUAGUUA,0.648 ± 0.045,0.0278 ± 0.0045
UCCUCCUACUGCUUGGAUAGUAUUUAGUUA,1.21 ± 0.04,0.0517 ± 0.0073
UCGACCUACAGCUUGCAUAGUAAUAAGUUA,0.444 ± 0.047,
UCCUGGUUCAGCUUGCAUUGUAUUUAGUUA,0.61 ± 0.028,0.0343 ± 0.01
UCGACCUACAGCAUGCAUAGUAUUUAGUUA,1.48 ± 0.049,0.0548 ± 0.013
UCCACCUACAGCUUGGAUAGUAUUUAGUAA,0.747 ± 0.054,0.0244 ± 0.0052
UCGACCUACAGCUUGCAUUGUAUUUACUUA,0.49 ± 0.028,0.0226 ± 0.0052
UCCUGCUUACAGCUUGCAUAGUAUUUAGUUA,1.48 ± 0.13,0.0826 ± 0.02
UCCACCUACUGCUUGGAUAGUAUUUAGUUA,1.14 ± 0.049,0.0503 ± 0.0082
UCCUCCAACAGCAUGCAUAGUAUUUAGUUA,1.11 ± 0.051,0.0217 ± 0.0039
UCCUCCUACACCUUGCAUAGAAUUUAGUUA,0.341 ± 0.082,0.00682 ± 0.0023

Sequence,pre-steady-state target cleavage rate [1],pre-steady-state target cleavage rate [2]
UCGACCUACAGCUUGGUUAGUAUUUUCAAA,0.0241 ± 0.0089,
UCCACGUACAGCUUGCAUAGUAUUUAGUAA,0.521 ± 0.032,0.0319 ± 0.0057
UCCACCUACGGCUUGCAUAGUAUUUAGUUA,0.921 ± 0.074,0.0494 ± 0.01
ACGACCUACAGCUAGCAUAGUAUUUAGUUA,1.3 ± 0.052,0.0406 ± 0.0091
UCGACCUACUCGUUGCAUAGUAUUUACAAA,0.165 ± 0.025,
AGGAGCCUACAGCUUGCAUAGUAUUUAGUUA,1.4 ± 0.072,0.0847 ± 0.013
AGGACCUACAGCUUGCUUAGUAUUUAGAAA,0.486 ± 0.063,0.00737 ± 0.0028
UGGACCUACACCUUGCUUAGUAUUUAGUUA,1.1 ± 0.062,0.0262 ± 0.0061
UGGACCUACAGCUUCGCAUAGUAUUUAGUUA,1.43 ± 0.1,0.0229 ± 0.0062
UGGACCUACACGUUGCAUAGUAUUUACAAA,0.103 ± 0.013,
AGGAGCUACAGCAUGCAUAGUAUUUAGUUA,1.37 ± 0.058,0.0574 ± 0.01
UCCUGCUACAGCUUGCUUAGUAUUUUCAAA,0.11 ± 0.028,
AGGACCUACAGCUUGACAUAGUAUUUAGUUA,1.07 ± 0.093,0.0105 ± 0.0047
UCCUGGAACAGCUUGCUAUGUAUUUAGUAA,0.0313 ± 0.0087,0.00333 ± 0.002
UCCUGGAUCAGGUAGCAUAGUAUUUAGUUA,0.0152 ± 0.0033,0.00289 ± 0.0022
UCCUCGUACAGCUUGGAUAGUAUUUAGUUA,1.22 ± 0.062,0.0636 ± 0.011
UGGACGUACAGCUUGCAUAGUUUUUAGUUA,0.35 ± 0.015,0.0389 ± 0.0097
UGGACAUACAGCUUGCAUAGUAUUUAGUUA,1.23 ± 0.05,0.0916 ± 0.014
UCCUGGAUGUGCUUGCAUAGUAUUUAGGUUA,0.191 ± 0.02,0.0232 ± 0.0058
AGCGACCUACAGCUUGCAUAGUAUUUAGUUA,1.37 ± 0.049,0.112 ± 0.019
UGGACCUACAGCUUGGAUAGUAUUUAGUUA,1.65 ± 0.068,0.0735 ± 0.013

Sequence,pre-steady-state target cleavage rate [1],pre-steady-state target cleavage rate [2]
UGCGACCUACAGCUUGCAUAGUAUUUAGUUA,1.41 ± 0.057,0.0975 ± 0.02
UCCUGGAUGUGCAUGCAUAGUAUUUAGUAA,0.0251 ± 0.0072,0.00346 ± 0.0025
UCCAGCUACAGCUUGCUUAGUAUUUAGUUA,0.78 ± 0.039,0.0235 ± 0.004
UCCACCAACAGCUUGCUUAGUAUUUAGUUA,1.31 ± 0.061,0.026 ± 0.0061
UGGACCUUCAGCUUGGAUAGUAUUUAGUUA,1.59 ± 0.068,0.0597 ± 0.011
UGGACGAUCAGCUUGCAUAGUAUUUAGUAA,0.953 ± 0.064,0.0656 ± 0.013
UCCUCGCUACAGCUUGCAUAGUAUUUAGUUA,0.831 ± 0.05,0.0517 ± 0.0088
UCGACCUACAGCUUGCUUAGUAUAUAGUUA,0.879 ± 0.063,0.0168 ± 0.004
AGGACCUUGUGCUUGCAUAGUAUUUAGUUA,0.869 ± 0.046,0.0654 ± 0.012
UCCUGGUACACGUUGCAUAGUAUUUAGUAA,0.178 ± 0.041,
UCCUGGAUCACGUUGCAUAGUAUUUAGUAA,0.0198 ± 0.0044,
UCCUGCUAACAGCUUGCAUAGUAUUUAGUUA,0.617 ± 0.052,0.0487 ± 0.0083
UCCUGCUACUGCUUGGAUAGUAUUUAGUUA,0.969 ± 0.077,0.0353 ± 0.0055
UGGACCUACAGCUUGCAUAGUUAAUAGUAA,0.0448 ± 0.01,
UCCUCCUACAGCUCGCAUAGUAUUUAGUUA,1.31 ± 0.051,0.0488 ± 0.0093
AGGACCUACAGCUUGCAUAGUAAAAAGUUA,0.489 ± 0.058,0.00574 ± 0.0034
UCCUGGAUGAGCUUGCAUAGUAUUCUAGUUA,0.28 ± 0.036,0.0103 ± 0.0031
UCGACCUACAGCUUGCAUAGUAUAUUAGUUA,1.25 ± 0.049,0.0248 ± 0.0063
UCCUGCACAGCUUGCAUAGUAUUUAGUUA,1.34 ± 0.073,0.0804 ± 0.018
